# Source: PubChem BioAssay (NCI)
# “And” between values parts separate entries of the source, which are not always exact repeats. Identical values can stand only once. This is part of a sample that, as a whole, favours compounds with a hit. Of some 79,000 tested, about 15% had one in any assay. The source holds several records for some structures; these can differ, active in one and inactive in another. The source made the active and inactive calls. Rule as the data show it: active = growth inhibition above about 70%; inactive = the rest.
# Assays:
# [1] = NCI Yeast Anticancer Drug Screen. Data for the wt1 strain (AID 149);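 also: 0% = growth of vehicle-treated wt1 cultures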; settings: S. cerevisiae wt1 strain (SPY 50644) growth inhibition, stronger effect = higher value
# In short: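 Measured: growth of wt1 yeast under compound versus vehicle treatment, reported as inhibition.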
# [2] = NCI Yeast Anticancer Drug Screen. Data for the rad50EPP+ strain (AID 151);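 also: 0% = growth of vehicle-treated control cultures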; settings: S. cerevisiae rad50 mutant strain, stronger effect = higher value
# In short: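 Vehicle-normalised growth inhibition; rad50EPP+ yeast strain, altered in DNA damage repair, compound-treated.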
# [3] = NCI Yeast Anticancer Drug Screen. Data for the mgt1 strain (AID 153); settings: S. cerevisiae mgt1 mutant growth inhibition, stronger effect = higher value
# In short: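 Vehicle-normalized growth inhibition is determined in mgt1 yeast, a strain selected for a defined alteration in DNA repair or cell cycle control.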
# [4] = NCI Yeast Anticancer Drug Screen. Data for the rad50 strain (AID 155);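 also: 0% = growth of vehicle-only cultures of the same strain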; settings: S. cerevisiae rad50 strain growth inhibition, stronger effect = higher value
# In short: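 Growth of the mutant yeast was measured after compound exposure and referenced to vehicle-treated cultures.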
# [5] = NCI Yeast Anticancer Drug Screen. Data for the mec2-1 strain (AID 157); settings: S. cerevisiae mec2-1 strain, stronger effect = higher value
# In short: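 Mutant yeast (mec2-1) grown with compound; growth inhibition relative to vehicle control reported.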
# [6] = NCI Yeast Anticancer Drug Screen. Data for the rad14 strain (AID 159);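 also: 0% = growth of vehicle-treated control cultures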; settings: S. cerevisiae rad14 strain growth inhibition, stronger effect = higher value
# In short: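 Here, inhibition of yeast growth was measured after compound exposure, using a strain with a genetic defect in DNA damage repair and vehicle-treated cultures as the reference.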
# [7] = NCI Yeast Anticancer Drug Screen. Data for the sgs1 mgt1 strain (AID 161);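 also: 0% = growth of cultures given vehicle only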; settings: S. cerevisiae sgs1 mgt1 strain, stronger effect = higher value
# In short: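 This yeast growth screen uses a strain with defined DNA-repair lesions; compound-treated growth is compared with vehicle-treated growth.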
# [8] = NCI Yeast Anticancer Drug Screen. Data for the CLN2oe strain (AID 163);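 also: 0% = growth of vehicle-only control cultures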; settings: S. cerevisiae CLN2oe strain, stronger effect = higher value
# In short: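 Compounds are applied to yeast harbouring a defined cell-cycle control change; reduced growth compared with vehicle-treated controls gives the value.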
# [9] = NCI Yeast Anticancer Drug Screen. Data for the cln2 rad14 strain (AID 165);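 also: 0% = growth equal to vehicle treated cultures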; settings: S. cerevisiae cln2 rad14 strain, stronger effect = higher value
# In short: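 Readout is yeast growth inhibition versus vehicle-treated controls, using a strain with cln2 and rad14 alterations exposed to compound.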
# [10] = NCI Yeast Anticancer Drug Screen. Data for the bub3 strain (AID 167); settings: S. cerevisiae bub3 mutant strain, stronger effect = higher value
# In short: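 Whole-cell yeast assay. The mutant strain was incubated with compounds, and growth inhibition was determined by comparison with vehicle-treated cells.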
# [11] = NCI Yeast Anticancer Drug Screen. Data for the wt2 strain (AID 169);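 also: 0% = growth of vehicle-treated yeast cultures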; settings: S. cerevisiae wt2 strain growth inhibition, stronger effect = higher value
# In short: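 Against vehicle-treated controls, the growth of yeast exposed to each compound was compared, and the inhibition was recorded.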
# [12] = NCI Yeast Anticancer Drug Screen. Data for the mlh1 strain (AID 171);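 also: 0% = growth of vehicle-treated control cultures of the same strain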; settings: S. cerevisiae mlh1 strain growth inhibition, stronger effect = higher value
# In short: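 Measured: yeast growth. Reference: vehicle-treated controls. Organism: strain with a defined alteration affecting DNA damage repair or cell cycle control, treated with compound.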
# [13] = NCI Yeast Anticancer Drug Screen. Data for the sgs1 strain (AID 173);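 also: 0% = growth of vehicle-only control cultures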; settings: S. cerevisiae sgs1 mutant, stronger effect = higher value
# In short: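 Each compound was added to cultures of the altered yeast strain. Growth was recorded, and inhibition was derived by comparison with vehicle controls.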
# [14] = NCI Yeast Anticancer Drug Screen. Data for the mlh1 rad18 strain (AID 175); settings: S. cerevisiae mlh1 rad18 strain growth inhibition, stronger effect = higher value
# In short: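 Genetically defined yeast (DNA repair-deficient) exposed to compounds; growth inhibition determined relative to vehicle.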
# [15] = NCI Yeast Anticancer Drug Screen. Data for the rad18 strain (AID 177); settings: S. cerevisiae rad18 mutant growth inhibition, stronger effect = higher value
# In short: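 Vehicle-treated cultures served as the baseline for scoring compound-induced growth inhibition in DNA-repair-mutant yeast.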
# [16] = at 5.0 µM (retest, dose inferred, filed as 0.5)
# [17] = at 50.0 µM (retest, dose inferred, filed as 5.0)
smiles,measurement,setting,value
O=C1NC(SSC2=NNC3(C(=O)N2)c2ccccc2-c2ccccc23)=NNC12c1ccccc1-c1ccccc12,growth inhibition,[1]; at 1.2 µM,0% (inactive)
same,growth inhibition,[1]; at 3.7 µM,0% (inactive)
same,growth inhibition,[1]; at 11.0 µM,0% (inactive)
same,growth inhibition,[1]; at 33.0 µM,1% (inactive)
same,growth inhibition,[1]; at 100.0 µM,5% (inactive)
same,growth inhibition,[2]; at 1.2 µM,8% (inactive)
same,growth inhibition,[2]; at 3.7 µM,9% (inactive)
same,growth inhibition,[2]; at 11.0 µM,20% (inactive)
same,growth inhibition,[2]; at 33.0 µM,43% (inactive)
same,growth inhibition,[2]; at 100.0 µM,63% (inactive)
same,growth inhibition,[3]; at 1.2 µM,1% (inactive)
same,growth inhibition,[3]; at 3.7 µM,0% (inactive)
same,growth inhibition,[3]; at 11.0 µM,0% (inactive)
same,growth inhibition,[3]; at 33.0 µM,-10% (inactive)
same,growth inhibition,[3]; at 100.0 µM,7% (inactive)
same,growth inhibition,[4]; at 1.2 µM,-1% (inactive)
same,growth inhibition,[4]; at 3.7 µM,7% (inactive)
same,growth inhibition,[4]; [16],-4% (inactive)
same,growth inhibition,[4]; at 11.0 µM,-13% (inactive)
same,growth inhibition,[4]; at 33.0 µM,18% (inactive)
same,growth inhibition,[4]; [17],53% (inactive)
same,growth inhibition,[4]; at 50.0 µM,96.2% (active)
same,growth inhibition,[4]; at 100.0 µM,37% (inactive)
same,growth inhibition,[5]; at 1.2 µM,1% (inactive)
same,growth inhibition,[5]; at 3.7 µM,2% (inactive)
same,growth inhibition,[5]; [16],-11% (inactive)
same,growth inhibition,[5]; at 11.0 µM,3% (inactive)
same,growth inhibition,[5]; at 33.0 µM,7% (inactive)
same,growth inhibition,[5]; [17],10% (inactive)
same,growth inhibition,[5]; at 50.0 µM,80% (active)
same,growth inhibition,[5]; at 100.0 µM,13% (inactive)
same,growth inhibition,[6]; at 1.2 µM,-1% (inactive)
same,growth inhibition,[6]; at 3.7 µM,-4% (inactive)
same,growth inhibition,[6]; at 11.0 µM,-1% (inactive)
same,growth inhibition,[6]; at 33.0 µM,2% (inactive)
same,growth inhibition,[6]; at 100.0 µM,8% (inactive)
same,growth inhibition,[7]; [16],-7% (inactive)
same,growth inhibition,[7]; [17],-23% (inactive)
same,growth inhibition,[7]; at 50.0 µM,80.5% (active)
same,growth inhibition,[8]; at 1.2 µM,4% (inactive)
same,growth inhibition,[8]; at 3.7 µM,1% (inactive)
same,growth inhibition,[8]; at 11.0 µM,1% (inactive)
same,growth inhibition,[8]; at 33.0 µM,5% (inactive)
same,growth inhibition,[8]; at 100.0 µM,2% (inactive)
same,growth inhibition,[9]; [16],0% (inactive)
same,growth inhibition,[9]; [17],-14% (inactive)
same,growth inhibition,[9]; at 50.0 µM,51.8% (inactive)
same,growth inhibition,[10]; at 1.2 µM,4% (inactive)
same,growth inhibition,[10]; at 3.7 µM,6% (inactive)
same,growth inhibition,[10]; [16],10% (inactive)
same,growth inhibition,[10]; at 11.0 µM,7% (inactive)
same,growth inhibition,[10]; at 33.0 µM,12% (inactive)
same,growth inhibition,[10]; [17],25% (inactive)
same,growth inhibition,[10]; at 50.0 µM,86.5% (active)
same,growth inhibition,[10]; at 100.0 µM,12% (inactive)
same,growth inhibition,[11]; at 1.2 µM,-1% (inactive)
same,growth inhibition,[11]; at 3.7 µM,-3% (inactive)
same,growth inhibition,[11]; at 11.0 µM,-3% (inactive)
same,growth inhibition,[11]; at 33.0 µM,0% (inactive)
same,growth inhibition,[11]; at 100.0 µM,5% (inactive)
same,growth inhibition,[12]; at 1.2 µM,3% (inactive)
same,growth inhibition,[12]; at 3.7 µM,1% (inactive)
same,growth inhibition,[12]; at 11.0 µM,2% (inactive)
same,growth inhibition,[12]; at 33.0 µM,8% (inactive)
same,growth inhibition,[12]; at 100.0 µM,17% (inactive)
same,growth inhibition,[13]; at 1.2 µM,-4% (inactive)
same,growth inhibition,[13]; at 3.7 µM,-1% (inactive)
same,growth inhibition,[13]; at 11.0 µM,-6% (inactive)
same,growth inhibition,[13]; at 33.0 µM,1% (inactive)
same,growth inhibition,[13]; at 100.0 µM,11% (inactive)
same,growth inhibition,[14]; [16],-11% (inactive)
same,growth inhibition,[14]; [17],-7% (inactive)
same,growth inhibition,[14]; at 50.0 µM,96.2% (active)
same,growth inhibition,[15]; at 1.2 µM,0% (inactive)
same,growth inhibition,[15]; at 3.7 µM,3% (inactive)
same,growth inhibition,[15]; at 11.0 µM,5% (inactive)
same,growth inhibition,[15]; at 33.0 µM,5% (inactive)
same,growth inhibition,[15]; at 100.0 µM,9% (inactive)
Cc1ccc(N=Nc2ccc(O)c(=O)cc2)cc1,growth inhibition,[1]; at 1.2 µM,1% (inactive)
same,growth inhibition,[1]; at 3.7 µM,25% (inactive)
same,growth inhibition,[1]; at 11.0 µM,37% (inactive)
same,growth inhibition,[1]; at 33.0 µM,78% (active)
same,growth inhibition,[1]; at 100.0 µM,91% (active)
same,growth inhibition,[2]; at 1.2 µM,-31% (inactive)
same,growth inhibition,[2]; at 3.7 µM,-64% (inactive)
same,growth inhibition,[2]; at 11.0 µM,-24% (inactive)
same,growth inhibition,[2]; at 33.0 µM,62% (inactive)
same,growth inhibition,[2]; at 100.0 µM,87% (active)
same,growth inhibition,[3]; at 1.2 µM,8% (inactive)
same,growth inhibition,[3]; at 3.7 µM,29% (inactive)
same,growth inhibition,[3]; at 11.0 µM,56% (inactive)
same,growth inhibition,[3]; at 33.0 µM,86% (active)
same,growth inhibition,[3]; at 100.0 µM,91% (active)
same,growth inhibition,[4]; at 1.2 µM,4% (inactive)
same,growth inhibition,[4]; at 3.7 µM,5% (inactive)
same,growth inhibition,[4]; [16],17% (inactive)
same,growth inhibition,[4]; at 11.0 µM,42% (inactive)
same,growth inhibition,[4]; at 33.0 µM,83% (active)
same,growth inhibition,[4]; [17],81% (active)
same,growth inhibition,[4]; at 50.0 µM,-18.2% (inactive) and 82.3% (active)
same,growth inhibition,[4]; at 100.0 µM,92% (active)
same,growth inhibition,[5]; at 1.2 µM,-13% (inactive)
same,growth inhibition,[5]; at 3.7 µM,-7% (inactive)
same,growth inhibition,[5]; [16],-2% (inactive)
same,growth inhibition,[5]; at 11.0 µM,26% (inactive)
same,growth inhibition,[5]; at 33.0 µM,82% (active)
same,growth inhibition,[5]; [17],43% (inactive)
same,growth inhibition,[5]; at 50.0 µM,8.6% (inactive) and 88.3% (active)
same,growth inhibition,[5]; at 100.0 µM,91% (active)
same,growth inhibition,[6]; at 1.2 µM,-3% (inactive)
same,growth inhibition,[6]; at 3.7 µM,1% (inactive)
same,growth inhibition,[6]; at 11.0 µM,47% (inactive)
same,growth inhibition,[6]; at 33.0 µM,84% (active)
same,growth inhibition,[6]; at 100.0 µM,92% (active)
same,growth inhibition,[7]; [16],53% (inactive)
same,growth inhibition,[7]; [17],95% (active)
same,growth inhibition,[7]; at 50.0 µM,-10.6% (inactive) and 89.8% (active)
same,growth inhibition,[8]; at 1.2 µM,-2% (inactive)
same,growth inhibition,[8]; at 3.7 µM,16% (inactive)
same,growth inhibition,[8]; at 11.0 µM,47% (inactive)
same,growth inhibition,[8]; at 33.0 µM,83% (active)
same,growth inhibition,[8]; at 100.0 µM,93% (active)
same,growth inhibition,[9]; [16],13% (inactive)
same,growth inhibition,[9]; [17],95% (active)
same,growth inhibition,[9]; at 50.0 µM,-1.5% (inactive) and 90.4% (active)
same,growth inhibition,[10]; at 1.2 µM,-6% (inactive)
same,growth inhibition,[10]; at 3.7 µM,3% (inactive)
same,growth inhibition,[10]; [16],6% (inactive)
same,growth inhibition,[10]; at 11.0 µM,49% (inactive)
same,growth inhibition,[10]; at 33.0 µM,90% (active)
same,growth inhibition,[10]; [17],91% (active)
same,growth inhibition,[10]; at 50.0 µM,-6.8% (inactive) and 87.5% (active)
same,growth inhibition,[10]; at 100.0 µM,92% (active)
same,growth inhibition,[11]; at 1.2 µM,-4% (inactive)
same,growth inhibition,[11]; at 3.7 µM,21% (inactive)
same,growth inhibition,[11]; at 11.0 µM,48% (inactive)
same,growth inhibition,[11]; at 33.0 µM,87% (active)
same,growth inhibition,[11]; at 100.0 µM,94% (active)
